Assay results from PubChem BioAssay AID1508621 (National Center for Advancing Translational Sciences (NCATS), 2021).
Results filed as inconclusive are left out. Where a call stands in place of a potency, no number is given. Activity calls are given as the source filed them. Calls come from the whole dose curve; as a rule, active = well fitted inhibition curve with a large enough effect; inconclusive = small, poorly fitted or top-dose-only effect; inactive = no such curve, though single readings can be large or run the other way.

Assay: Confirmatory qHTS for Identification of Small Molecule Inhibitors of Huntingtin Promoter Activity; note: nearly all actives have a fitted effect of over 65% in size
How it was run: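 Activity normalized between vehicle control (0%) and zero RLU (-100%) from firefly luminescence (Dual-Glo). Compounds, up to 57.5 uM final, incubated 24 h at 37C on HEK293 reporter cells plated 24 h earlier.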
Potency is the fitted concentration of half-maximal effect.

| Compound | Potency |
| --- | --- |
| O=C(NCc1cccnc1)C(=O)NCC(c1cccnc1)N1CCN(c2ccccc2F)CC1 (centres undefined) | inactive |
| COc1ccc(-c2ccc3ncc4c(c3c2)n(-c2ccc(N3CCNCC3)c(C(F)(F)F)c2)c(=O)n4C)cn1 | inactive |
| CC(C)c1nc2ccc(C(=O)NCCCN3CCN(c4cccc(Cl)c4)CC3)cc2o1 | inactive |
| COc1ccc(Nc2nc(-c3ccc(C)cc3)nc3ccccc23)c(OC)c1 | inactive |
| CC(C)[C@H](CO)Nc1nc(Nc2ccc(C(=O)O)c(Cl)c2)c2ncn(C(C)C)c2n1 | inactive |
| O=C(O)c1ccc2c(c1)N(Cc1ccc(F)cc1)C(=O)c1ccccc1S2=O (centres undefined) | inactive |
| CC(=O)c1ccc(NS(=O)(=O)c2ccc3[nH]c(=O)[nH]c3c2)cc1 | inactive |
| O=c1cc(-c2ccccc2)oc2cc(O)cc(O)c12 | inactive |
| COC(=O)C1=C(C)NC(C)=C(C(=O)OCC(C)=O)C1c1ccccc1[N+](=O)[O-] (centres undefined) | inactive |
| Cc1cccc(S(=O)(=O)Nc2cccc(-c3ccc(N4CCCCC4)nn3)c2)c1 | inactive |
| CCCCC(=O)Nc1cccc(-c2nc3ccccc3s2)c1 | inactive |
| CC(=O)N1CCc2c(sc(NC(=O)CSc3ccccc3)c2-c2nc3ccccc3s2)C1 | 26.9 µM (active) |
| CCN(CC)CCOc1ccc(C(=C(Cl)c2ccccc2)c2ccccc2)cc1 | inactive |
| COc1ccccc1N1CCN(S(=O)(=O)c2ccc(F)c(C(=O)Nc3ccc(Cl)cc3C(F)(F)F)c2)CC1 | inactive |
| CN1C(=O)c2ccccc2Sc2ccc(NC(=O)NCc3ccc(Cl)cc3)cc21 | 23.9 µM (active) |
| NC(=O)Nc1cc(-c2ccc(CN3CCOCC3)cc2)sc1C(N)=O | inactive |
| O=C(CSc1nccn1Cc1ccc(F)cc1)Nc1nc2ccccc2s1 | inactive |
| COc1ccc(S(=O)(=O)Nc2cc3c(cc2NCc2ccccc2)n(C)c(=O)n3C)cc1OC | inactive |
| CCc1ccc2c(c1)-c1ccccc1S(=O)(=O)N2CC(=O)N1CCCCC1 | inactive |
| CCCCOC(=O)c1ccc(NC(=O)c2sc3nc(C)cc(C)c3c2N)cc1 | 12 µM (active) |
| CN(C)Cc1c(C(=O)NCCOc2ccc(C(=O)NO)cc2)oc2ccccc12 | inactive |
| O=c1c(-c2ccc(O)cc2)coc2cc(O)ccc12 | inactive |
| CC(=O)N1CCCc2cc(S(=O)(=O)N3CCCC(C(=O)N4CCN(c5ccccc5)CC4)C3)ccc21 (centres undefined) | 9.53 µM (active) |
| COc1ccccc1N=c1scc(-c2ccc(S(=O)(=O)N3CCCC3)cc2)n1C | 4.78 µM (active) |
| Cn1c(NCCN(CCO)CCCc2ccc([N+](=O)[O-])cc2)cc(=O)n(C)c1=O | inactive |

| Compound | Potency |
| --- | --- |
| Cc1oc(-c2cccc(Cl)c2)nc1CN1CCC(C(=O)NCCCN2CCN(c3ccc(F)cc3)CC2)CC1 | 13.5 µM (active) |
| Cc1ccc(S(=O)(=O)Nc2cccc(-c3ccc(N4CCCCC4)nn3)c2)s1 | inactive |
| O=C(C=Cc1cccc(S(=O)(=O)Nc2ccccc2)c1)NO | inactive |
| COc1ccc([C@@H]2CNC(=O)C2)cc1OC1CCCC1 | inactive |
| O=C(C=Cc1ccc(O)cc1)c1ccc(O)cc1O | inactive |
| COc1ccc2nc(N3CCN(C(=O)CS(=O)(=O)c4ccc(C)cc4)CC3)sc2c1 | inactive |
| CCN(C(=O)CSc1nc(-c2ccccc2)no1)c1cccc(C)c1 | inactive |
| CC=C1NC(=O)[C@H]2CSSCCC=C[C@H](CC(=O)N[C@H](C(C)C)C(=O)N2)OC(=O)[C@H](C(C)C)NC1=O | inactive |
| CCc1ccc(-n2c(SCC(=O)NC(C)CC)nc3n[nH]c(C)c3c2=N)cc1 (centres undefined) | inactive |
| C#Cc1cccc(Nc2ncnc3cc(OC)c(OCCCCCCC(=O)NO)cc23)c1 | inactive |
| COc1ccc(S(=O)(=O)c2cc3cc(C(C)(C)C)cc(O)c3oc2=O)cc1 | inactive |
| Cc1cccc(NC(=O)c2c(NC(=O)C(F)(F)F)sc3c2CCCCC3)c1 | 2.39 µM (active) |
| Cc1c(NS(C)(=O)=O)cccc1-c1nc2ccccc2s1 | inactive |
| CCc1nc2ccc(C(=O)NCCc3ccc(OC)cc3OC)cc2nc1CC | inactive |
| COC[C@H](NC(=O)c1cnc(C)s1)C(=O)N[C@@H](COC)C(=O)N[C@@H](Cc1ccccc1)C(=O)[C@@]1(C)CO1 | 0.301 µM (active) |
| CCCN(c1ccccc1CC)S(=O)(=O)c1ccc2c(c1)CC(C)N2C(=O)C1CC1 (centres undefined) | 13.5 µM (active) |
| COc1ccccc1NC(=O)CN1C(=O)C(C)(C)c2ccccc21 | inactive |
| O=C(CN1c2ccc(Br)cc2-c2ccccc2S1(=O)=O)N1CCCCC1 | inactive |
| Cc1ccc(C)c(N2CCN(C(=O)c3nn(C)c4c3CS(=O)(=O)c3ccccc3-4)CC2)c1 | 23.9 µM (active) |
| O=C(Nc1ccc(Cl)c(Cl)c1)N(Cc1c[nH]c2ccccc12)C1CCCCC1 | inactive |
| Cc1ccc(C2=CC(c3ccc(Cl)cc3)n3nc(-c4ccc(C)cc4)nc3N2)cc1 (centres undefined) | inactive |
| Cc1ccc(N2C(=O)C(CC(=O)Nc3ccccc3)N(CCC3=CCCCC3)C2=O)cc1 (centres undefined) | inactive |
| COc1ccc(NC(=O)Cn2nc(-c3ccncc3)ccc2=O)cc1Cl | inactive |
| COc1cc(OC)cc(C(=O)Nc2c(C(=O)Nc3ccc(F)cc3)oc3ccccc23)c1 | inactive |
| Cc1ccc(S(=O)(=O)n2nc(-c3ccccc3)nc2NCc2ccccc2Cl)cc1 | inactive |

| Compound | Potency |
| --- | --- |
| CCCCc1nc2cc(C=CC(=O)NO)ccc2n1CCN(CC)CC | inactive |
| CN[C@H]1[C@@H](O)[C@@H]2O[C@@H]3O[C@H](C)CC(=O)[C@]3(O)O[C@@H]2[C@@H](NC)[C@H]1O | inactive |
| COc1cccc(CNC(=O)c2ccc3nc(N4CCCCC4)sc3c2)c1OC | inactive |
| Cc1ccccc1NC(=O)c1c(NC(=O)C(F)(F)F)sc2c1CCCCC2 | 0.849 µM (active) |
| CCc1ccc(NC(=O)Nc2cn(C)c(=O)c3ccccc23)cc1 | inactive |
| Cc1ccccc1Cn1c(=O)n(Cc2ccco2)c(=O)c2oc3ccccc3c21 | inactive |
| COc1cccc(-c2cn3c(n2)sc2cc(C(=O)NCc4cccs4)ccc23)c1 | inactive |
| COc1ccc(C2C=C(c3ccc(Br)cc3)Nc3nnnn32)c(OC)c1 (centres undefined) | inactive |
| O=C(C=Cc1ccc(CN(CCO)CCc2c[nH]c3ccccc23)cc1)NO | inactive |
| CC(C)C[C@@H](C=O)NC(=O)[C@H](CC(C)C)NC(=O)[C@H](CC(C)C)NC(=O)OCc1ccccc1 | 2.13 µM (active) |
| COc1ccc(-c2nnc(C3CCN(C(=O)c4ccccc4F)CC3)o2)cc1 | inactive |
| CN(C)Cc1ccc(-c2nc3cccc4c3n2CCNC4=O)cc1 | inactive |
| Cc1cc(Nc2sc(C(=O)c3ccc(F)cc3)c(N)c2C(=O)Nc2ccc(F)cc2)ccc1Cl | 1.69 µM (active) |
| Cc1ccccc1OCC(=O)Nc1ccccc1C(=O)OCc1cc(=O)n2c(C)csc2n1 | inactive |
| CC(C)c1ccc(Cc2cnc(NC(=O)c3ccc4c(c3)CC(c3ccccc3)OC4=O)s2)cc1 (centres undefined) | 3.79 µM (active) |
| CCOc1ccc(C(=O)Nc2ccc(S(=O)(=O)N3CCCCC3c3cccnc3)cc2)cc1 (centres undefined) | 21.3 µM (active) |
| Cc1ccc(S(=O)(=O)n2nc(-c3ccco3)nc2NCc2ccccc2Cl)cc1 | inactive |
| CC(C)(C)C(=O)NCCc1nc2ccccc2n1CCCCOc1ccc(Cl)cc1 | 26.9 µM (active) |
| COc1ccc(-c2noc(N3CCC(C(=O)N4CCN(c5cccc(OC)c5)CC4)CC3)n2)cc1 | 1.35 µM (active) |
| COc1ccccc1C1Nc2c(sc3nc(C)cc(C)c23)C(=O)N1c1ccccc1 (centres undefined) | inactive |
| COc1cccc(N2CCN(C(=O)c3cccc(-n4c(C)nc5cccnc54)c3)CC2)c1 | 23.9 µM (active) |
| Cc1[nH]c2ccccc2c1CCNCc1ccc(C=CC(=O)NO)cc1 | inactive |
| Cc1cc(Nc2cccc(C(F)(F)F)c2)nc2ccc(NC(=O)c3cccnc3)cc12 | 19 µM (active) |
| COc1ccc(NC(=O)Cn2c(SCc3ccc(C)cc3)nc3cccnc32)cc1OC | inactive |
